PubChem BioAssay (Tox21)
Inconclusive results are not listed. Calls of active or inactive are those of the source. The call rests on the fitted dose curve; in most records, active means well fitted inhibition curve with a large enough effect in the repeat runs; inconclusive means weak or mixed curves; inactive means no such curve, though single readings can be large or run the other way.

biological target: Estrogen receptor (Homo sapiens) (UniProt P03372); test: qHTS assay to identify small molecule antagonists of the estrogen receptor alpha (ER-alpha) signaling pathway using the BG1 cell line in the presence of 0.1 nM 17-beta-estradiol (AID 1259244); conditions: VM7Luc4E2 (BG1) ERE-luciferase, antagonist mode, 0.1 nM E2, 22 h; series mostly up to 92.4 µM; activity change, negative = inhibition: at the top concentration; further: nearly all actives have a fitted effect of over 50% in size
Source text: National Center for Advancing Translational Sciences [NCATS]
NIH Chemical Genomics Center [NCGC]
U.S. Environmental Protection Agency [EPA]
National Institutes of Environmental Health Sciences [NIEHS]
National Toxicology Program [NTP]
U.S. Food and Drug Administration [FDA]
Estrogen receptor (ER), a member of the nuclear hormone receptor plays an important role in development, metabolic homeostasis and reproduction. Two subtypes of ER, ER-alpha and ER-beta, have similar expression patterns with some uniqueness in both types. Endocrine disrupting chemicals (EDCs) and their interactions with steroid hormone receptors like ER causes disruption of normal endocrine function. Therefore, it is important to understand the effect of environmental chemicals in ER signaling pathway. For identifying ER antagonists, VM7Luc4E2 cell line was used to screen against Tox21 compound libraries.
VM7Luc4E2 cell line (provided by Denison MS, University of California) endogenously express full-length ER-alpha and is stably transfected with a plasmid containing four estrogen responsive elements (ERE) upstream of a luciferase reporter gene. The current screening for identification of ER-alpha inhibitors against Tox21 compound libraries used lower concentration (0.1 nM) of 17beta-Estradiol as a stimulator.
Tox21 Assay Protocol Summary:
VM7Luc4E2 cells were cultured in phenol red free assay medium containing 10% charcoal stripped FBS for 5 days prior to the assay. The cells were dispensed at 4,000 cells/well in 4 uL of assay medium into white wall/solid-bottom 1536-well plates (Corning Life Sciences, Corning, NY) using a Multidrop Combi (ThermoFisher Scientific, Waltham, MA) dispenser. After the assay plates were incubated at 37C and 5% CO2 for 24 hr, 23 nL of compounds dissolved in DMSO, positive controls or DMSO only was transferred to the assay plates by a Pintool station (Kalypsys, San Diego, CA). The transfer of compounds was followed by the addition of 1 uL of 0.1 nM (final concentration) agonist (17beta-Estradiol)/assay medium using a Flying Reagent Dispenser (FRD, Aurora Discovery, San Diego, CA). The plates were incubated at 37C and 5% CO2 for 22 hr. For luciferase reporter gene assay, 4 uL of ONE-Glo reagent (Promega Corporation, Madison, WI) was added to each well using the FRD and after 30 min incubation at room temperature luminescence intensity was measured using ViewLux plate reader (PerkinElmer, Shelton, CT).
On the % scale 0 is the no-effect control and ±100 the full control effect; potency means the concentration at half of the fitted maximal effect.

Estrogen receptor (Homo sapiens), sequence (P03372 whole entry, looked up): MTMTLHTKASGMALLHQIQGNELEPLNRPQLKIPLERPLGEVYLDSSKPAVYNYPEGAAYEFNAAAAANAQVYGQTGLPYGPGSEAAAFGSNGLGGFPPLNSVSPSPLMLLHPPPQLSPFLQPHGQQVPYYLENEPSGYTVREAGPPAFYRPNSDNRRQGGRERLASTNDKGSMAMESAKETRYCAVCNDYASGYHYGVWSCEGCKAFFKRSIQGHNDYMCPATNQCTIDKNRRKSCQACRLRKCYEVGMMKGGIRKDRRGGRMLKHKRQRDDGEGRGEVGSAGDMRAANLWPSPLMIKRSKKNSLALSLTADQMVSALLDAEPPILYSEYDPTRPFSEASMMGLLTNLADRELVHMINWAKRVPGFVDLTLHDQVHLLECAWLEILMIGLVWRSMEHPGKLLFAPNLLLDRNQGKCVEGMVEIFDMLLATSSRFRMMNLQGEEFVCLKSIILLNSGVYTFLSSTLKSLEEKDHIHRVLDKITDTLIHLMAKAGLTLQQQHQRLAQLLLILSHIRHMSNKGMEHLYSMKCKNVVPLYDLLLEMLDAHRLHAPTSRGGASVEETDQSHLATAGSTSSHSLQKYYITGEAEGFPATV

Compound | activity change, negative = inhibition | Potency
CN1CCN(c2ccccc2/C=C2\SCCN(c3ccc(Cl)c(Cl)c3)C2=O)CC1 | -16.9% (inactive) | 
C=CC(=O)OCCOC1C2CCC1C1CC=CC12 (stereo not given) | 2.43% [at 19 µM] (inactive) | 
C=CC(C)(C)O | -1.45% (inactive) | 
CCNc1nc(NC(C)(C)C)nc(OC)n1 | -1.95% (inactive) | 
CC(c1cc(C(C)(C)C)cc(C(C)(C)C)c1O)c1cc(C(C)(C)C)cc(C(C)(C)C)c1O | 5.85% (inactive) | 
CC(C)c1ccc2sc3ccccc3c(=O)c2c1 | 78.1% (inactive) | 
[Cl][Dy]([Cl])[Cl] | 2.23% (inactive) | 
Clc1cccc(Cl)n1 | 0.328% (inactive) | 
Cc1c[nH]c(=O)[nH]c1=O | -4.94% (inactive) | 
c1ccc(-c2ccc(C(c3ccccc3)n3ccnc3)cc2)cc1 (stereo not given) | -27.6% [at 42.5 µM] (inactive) | 
CCC(O)CO (stereo not given) | 1.95% (inactive) | 
O[Si](c1ccccc1)(c1ccccc1)c1ccccc1 | -19.8% (inactive) | 
C=CC(=O)OCC(Br)CBr (stereo not given) | 9.09% (inactive) | 
Cc1ccc2sc3cccc(C)c3c2c1 | 21.5% (inactive) | 
CCC(C)(C)c1ccc(CC(C)CN2C[C@@H](C)O[C@@H](C)C2)cc1 (stereo not given in full) | -16.5% [at 42.5 µM] (inactive) | 
Cc1ccc(N=Nc2c(O)ccc3ccccc23)c(C)c1 | 11.4% [at 42.5 µM] (inactive) | 
[Cl][Sc]([Cl])[Cl] | 6.21% (inactive) | 
COc1cc(OC)nc(NC(=O)NS(=O)(=O)Nc2ccccc2C(=O)N(C)C)n1 | -4.63% (inactive) | 
CC(=O)[C@]1(O)Cc2c(O)c3c(c(O)c2[C@@H](O[C@H]2C[C@H](N)[C@H](O)[C@H](C)O2)C1)C(=O)c1ccccc1C3=O | -92.9% [at 42.5 µM] (inactive) | 
O=C(O)CN(CCCN(CC(=O)O)CC(=O)O)CC(=O)O | -0.399% [at 19 µM] (inactive) | 

Compound | activity change, negative = inhibition | Potency
Nc1ccc(Oc2cccc(Oc3ccc(N)cc3)c2)cc1 |  | 8.63 µM (active)
C[C@H]1O[C@@H](O[C@H]2CC[C@@]3(C)[C@H](CC[C@@H]4[C@@H]3C[C@@H](O)[C@]3(C)[C@@H](C5=CC(=O)OC5)CC[C@]43O)C2)C[C@H](O)[C@@H]1O[C@H]1C[C@H](O)[C@H](O[C@H]2C[C@H](O)[C@H](O[C@@H]3O[C@H](CO)[C@@H](O)[C@H](O)[C@H]3O)[C@@H](C)O2)[C@@H](C)O1 | -76.3% [at 42.5 µM] (inactive) | 
CCCCCCCCCCCCCCCCCCNC(=O)OC1CCN(C(=O)OC[C@H](COC(=O)N(Cc2cccc[n+]2CC)C(=O)c2ccccc2OC)OC)CC1 |  | 29.8 µM (active)
[Cl][Eu]([Cl])[Cl] | 0.381% (inactive) | 
CN(C/C=C/c1ccccc1)Cc1cccc2ccccc12 | -24% [at 42.5 µM] (inactive) | 
CC(C)=NNC(N)=S | 0.137% (inactive) | 
CC(Cc1ccc(O)c(O)c1)C(C)Cc1ccc(O)c(O)c1 (stereo not given) | 0.5% (inactive) | 
CCN(CC)c1ccc(N=Nc2ccccc2)cc1 | -25.1% (inactive) | 
CC(C)C(=O)C(C)C | -0.223% (inactive) | 
CCN(CC)c1ccc2c(c1)Oc1cc(N(CC)CC)ccc1C21OC(=O)c2ccccc21 | -21.4% [at 42.5 µM] (inactive) | 
O=S(=O)(c1ccc(OCc2ccccc2)cc1)c1ccccc1O |  | 27.3 µM (active)
CC1(C)[C@H](C(=O)OCc2cccc(Oc3ccccc3)c2)[C@@H]1C=C(Cl)Cl | 10.8% (inactive) | 
C=CCc1cc(S(=O)(=O)c2ccc(O)c(CC=C)c2)ccc1O |  | 61.1 µM (active)
Clc1nc(C(Cl)(Cl)Cl)c(Cl)c(Cl)c1Cl | 5.91% (inactive) | 
CCCCNc1ccc(NCCCC)c2c1C(=O)c1ccccc1C2=O | 2.76% [at 19 µM] (inactive) | 
C1=CCCC1 | 2.08% (inactive) | 
Cc1cccc2c1ccc1ccccc12 | 30.7% (inactive) | 
CCOC=C(C(=O)OCC)C(=O)OCC | -1.54% (inactive) | 
CCn1c2ccccc2c2ccccc21 | -5.67% (inactive) | 
C=COCCCC | -1.29% (inactive) | 
